HEK293 viab = counter-screen for SNCA expression inhibitors: cell viability; HEK-293-SNCA-luc viability, GF-AFC fluorescence, 24 h; Potency, µM (top dose mostly 57.1 µM), without a hit: top-dose activity change, negative = cytotoxicity, usual class: cytotoxic; 150,000 tested, 0.12% active; AID 1671193;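 note: potency is the fitted concentration of half-maximal effect; 0% = DMSO-treated cells and -100% = medium-only wells without cells; nearly all actives have a fitted effect of over 30% in size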
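Cytotoxicity counterscreen: after 24 h compound treatment of genome-edited SNCA-luciferase HEK-293 cells, live-cell protease substrate GF-AFC read by fluorescence after 30 min; activity scaled between DMSO (0%) and medium-only (-100%), curves Hill-fitted.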
SNCA expr inhib = inhibitors of alpha-synuclein (SNCA) gene expression; AID 1671194; Potency, µM (top dose mostly 57.2 µM), inactives show top-dose activity change, negative = inhibition, hits mostly inhibitors; 140,000 tested, 0.17% active; HEK-293 SNCA-luciferase knock-in, luminescence, 24 h;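 note: potency is the fitted concentration of half-maximal effect; plate controls were DMSO cells for no effect and cell-free wells for full effect; nearly all actives have a fitted effect of over 45% in size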
IP6K1 inhibitor = IP6K1 kinase inhibition; Q92551; IP6K1 kinase, ADP-Glo luminescence, 2 h; hits give low values; activity change, % (series mostly up to about 58 µM); 140,000 tested, 0.81% active; in the data active = activity change below about -25%; note: % is set by controls: 0 for no effect and ±100 for the full control effect
Target sequence (Q92551 whole entry, looked up): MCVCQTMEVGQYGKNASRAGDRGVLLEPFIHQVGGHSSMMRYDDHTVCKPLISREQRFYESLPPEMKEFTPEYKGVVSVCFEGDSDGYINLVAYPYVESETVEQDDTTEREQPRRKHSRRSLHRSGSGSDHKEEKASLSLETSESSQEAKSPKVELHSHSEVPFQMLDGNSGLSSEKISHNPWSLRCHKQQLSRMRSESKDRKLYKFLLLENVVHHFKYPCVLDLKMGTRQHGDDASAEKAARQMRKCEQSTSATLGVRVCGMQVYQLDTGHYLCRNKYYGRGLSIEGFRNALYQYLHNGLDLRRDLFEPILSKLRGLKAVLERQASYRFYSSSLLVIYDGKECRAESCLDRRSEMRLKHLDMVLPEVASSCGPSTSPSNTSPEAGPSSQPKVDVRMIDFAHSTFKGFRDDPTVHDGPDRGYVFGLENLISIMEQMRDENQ
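ADP-Glo luminescence measures ADP made by human IP6K1 during a 2 h RT reaction with ATP/IP6 (mix at 1.3 mM/130 uM); top library doses 57.5 and 19.1 uM final.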
KDM5B inh = inhibitors of human KDM5B histone demethylase | 220,000 tested, 2.6% active | AID 1347165 | KDM5B demethylase, FDH-coupled NADH fluorescence (FDH is formaldehyde dehydrogenase) | Q9UGL1 | Potency, µM (highest dose often 57.7 µM), hits mostly inhibitors; note: potency is the fitted concentration of half-maximal effect; 0% is about no effect; nearly all actives have a fitted effect of over 70% in size
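Measured: NADH fluorescence change, 30 min, RT. System: KDM5BΔAP 200 nM final, H3K4me3 peptide, α-KG, Fe(II), ascorbate, NAD⁺ plus FDH, pH 7.5 HEPES. Compounds: titrated, 10 min pre-incubation with enzyme.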
Numbers without * were called inactive; i = inactive; ? = inconclusive; nt = no result given; ! = not active in a repeat; [ ] = another dose, or the depositor's remark. In the library only some 2.9% were active in any assay of this set; here they are far more common. Unless noted, calls come from the whole dose curve; as a rule, active = well fitted curve in the direction sought with a large enough effect; inconclusive = small, poorly fitted or top-dose-only effect, or another doubt; inactive = no such curve, though single readings can be large; an effect the other way counts as inactive or inconclusive.

SMILES	HEK293 viab	SNCA expr inhib	IP6K1 inhibitor	KDM5B inh
O=c1cc(-c2cccnc2)oc2c(NCc3ccc(F)cc3)nccc12	11%[87.6 µM]	28%[87.6 µM]	71	i
O=C(NC1CCN(Cc2cccc(-c3cccs3)c2)CC1)C1CC1	-2%[12.5 µM]	8%[87.6 µM]	4	nt
CN(Cc1ccccc1)c1ccc2cc(S(=O)(=O)N3CCCCC3)ccc2n1	3%	25µM*	-1	i
CCN1CCN(c2nc3c(c(=O)[nH]c(=O)n3C)n2CC(O)COc2ccc(Cl)cc2)CC1 (centres undefined)	nt	nt	nt	i
Cc1cccc(NC(=S)NCCc2ccccc2)c1	nt	nt	nt	i
CN1CCCC2(C1)CN(C)c1ccc(C(=O)NCCOc3ccccc3)cc12 (centres undefined)	4%[87.6 µM]	-2%[87.6 µM]	0	40µM*
Cc1ccccc1C(=O)N1CCCCC12Cc1ccccc1NC2=O (centres undefined)	4%[87.6 µM]	-1%[87.6 µM]	6	i
COc1ccccc1-c1[nH]nc2ncc(C(=O)NCc3ccccc3)nc12	5%[87.6 µM]	1%[87.6 µM]	16	32µM*
COc1ccccc1N1CCN(S(=O)(=O)c2ccc(F)c(C(=O)Nc3ccc(Cl)cc3C(F)(F)F)c2)CC1	7%	-2%	-34*	i
N#CC1(NC(=O)CSc2ccc(C(F)(F)F)cn2)CCCCCC1	nt	nt	nt	i
Cn1ccc2c(C(=O)NCc3cccnc3)nc(-c3ccccc3)cc21	1%[87.6 µM]	0%[87.6 µM]	-3	32µM*
COc1ncc(-c2cccc(COc3ccc4c(cnn4CC[S+](C)(=O)[O-])c3)c2)cn1	-10%[87.6 µM]	38%[87.6 µM]	9	35µM*
CCOC(=O)C1CCN(C(=O)C2CCCN(Cc3cccc(-c4ccsc4)c3)C2)CC1 (centres undefined)	nt	nt	-14	nt
COCC(=O)N1CCCN(Cc2cccnc2)c2ccccc21	-9%	39%	-5	i
Cc1cc(C)c(CNC(=O)c2nc(Nc3ccccc3)cc3[nH]ccc23)c(=O)[nH]1	10%[87.6 µM]	13%[87.6 µM]	-18	16µM*
CN1CCC2(C1)CN(CC1CCOCC1)c1ccc(C(=O)NCC(F)(F)F)cc12 (centres undefined)	5%[87.6 µM]	3%[87.6 µM]	4	35µM*
O=C(O)c1cc(-c2ccc[nH]2)nc2ccccc12	nt	nt	nt	i
Cc1cccc(CN2CCCC3(CCN(C(=O)c4ccc(=O)[nH]c4)C3)C2=O)c1 (centres undefined)	2%	4%	-2	13µM*
COc1cc(F)cc(-c2ncc3c(n2)OCCN(C)C3=O)c1	3%[87.6 µM]	-64%[87.6 µM]	-5	35µM*
O=C(c1cccc2[nH]ccc12)N1CCC2(CC1)CN(c1ncccn1)CC2CO (centres undefined)	-8%	-7%	11	32µM*
O=C(NCCc1ccc(Cl)cc1)c1ccc2nnc(-c3cccc(C(F)(F)F)c3)n2c1	?	?	0	nt
Cc1cn2nc(C(=O)NCCC3=CCCCC3)cc2c(N2CCCC2)n1	10%	17%	-9	10µM*
Cc1ccc(C(=O)Nc2nc(-c3nnn(-c4ccc(F)cc4F)c3C)ns2)cc1C	nt	nt	nt	i
CN(C)C[C@@H]1CN(c2ncccn2)C[C@H]1NC(=O)c1ccccc1C(F)(F)F	2%	-11%	21	22µM*
O=C(NCc1cccnc1)c1ccc2nccn2c1	20%[87.6 µM]	-10%[87.6 µM]	5	112µM*!
SMILES	HEK293 viab	SNCA expr inhib	IP6K1 inhibitor	KDM5B inh
COc1cccc(-c2nc(N(C)C3CCCCC3)c3ccccc3n2)c1O	nt	nt	nt	i
O=C(c1ccccc1)N1CCC2(C1)C(=O)N(c1ccccc1)c1ccccc12 (centres undefined)	-29%	-21%	-9	i
Cc1cn2nc(C(=O)NCc3cc(F)cc(F)c3)cc2c(N(C)Cc2ccccc2)n1	-5%	-19%	-12	20µM*
Cc1cc(C)cc(C(=O)NCc2nnc3ccc(-c4ccccc4)nn23)c1	-16%	-28%	11	25µM*
COc1ccc(C(=O)c2cnc[nH]2)cc1	nt	nt	nt	i
O=c1ncn(CC2CC2)c2ccc(-c3ccc(Cl)cc3)nc12	7%[87.6 µM]	137%[87.6 µM]	2	40µM*
Cc1ccc(-c2ccc3nnc(CNC(=O)c4ccco4)n3n2)cc1	1%	35%	3	32µM*
COc1cc(F)ccc1-c1nc(-c2c(C)noc2C)cc2[nH]c(C)cc12	-12%[87.6 µM]	56%[87.6 µM]	-24	35µM*
CCOc1ccc(NC(=O)CCc2c(C)nc3nc(C)nn3c2C)cc1	-2%	14%	8	i
COc1ccc(NC(=O)N2CCc3nc4cc(-c5ccccc5)[nH]n4c(=O)c3C2)c(C)c1	-11%	-18%	0	10µM*
